Our source for the growth values is PubChem BioAssay (NCI).

Holding throughout (experiment): NCI-60 one-dose screen, 48 h (100 = growth as untreated, 0 = no growth, -100 = all killed)
Conditions in all cases: 10 µM unless noted

The subject of test [1] is T-47D breast.
Test [2] concerns BT-549 breast.
Test [3] deals with MDA-MB-435 melanoma.
Test [4] has as its system SW-620 colon.
Test [5] has as its system HCT-116 colon.
The subject of test [6] is HCC-2998 colon.
For test [7], the system named is KM12 colon.
Test [8] deals with MCF7 breast.

The panel holds about 83,000 compounds, 20% with a hit somewhere; the sample as a whole holds those more often.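 A percent growth of 40 corresponds to 60% growth inhibition; 0 means no net growth; -100 means all cells died. Active threshold: below 10.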 A number with no mark means an inactive call. Calls of active or inactive are those of the source.

Consider `NNC(=O)c1nc(N)n(-c2ccc(S(N)(=O)=O)cc2)n1`, for which the growth in test [1] is 93.5%; in test [2], 92.7%; in test [3], 97.8%; in test [4], 96%; in test [5], 95.3%; in test [6] it was 101%. The growth in test [7] is 95.5%.

For the compound `CCCCC1CCCCN1C(=O)OCC` (stereo not drawn), the growth in test [1] was 89.2%; in test [2], 73.9%; in test [3], 111%; in test [8], 107%; in test [5], 94%; in test [6] it was 101%. For the same compound, the growth in test [7] was 123%.

On to `O=c1c2c3c(sc2nc(N/N=C/c2ccc(Br)cc2)n1Cc1ccccc1)CCCC3`, for which the growth in test [1] is 87.5%; in test [2], 93.6%; in test [3], 83.4%; in test [8], 58.3%; in test [5] it was 67.4%; in test [6], 37.3%. Also, the growth in test [7] was 81.9%.

In the case of `COC(=O)[C@]12CC[C@@H](C)[C@H](C)[C@@H]1C1=CC[C@@H]3[C@@]4(C)C(C=O)=C[C@@](C)(CO)[C@@H]4[C@H](O)C[C@@]3(C)[C@]1(C)CC2`, the growth in test [1] is -19.8% (active); in test [2], -15.6% (active); in test [3], -16% (active); in test [8], 3.73% (active); in test [5], -81.4% (active); in test [6], -79.2% (active). The growth in test [7] was 1.71% (active).

For the compound `CCc1ccccc1-n1c(N)c(C#N)c(-c2ccc(N(C)C)cc2)c(C#N)c1=O`, the growth in test [1] was 80%; in test [2] it was 85.5%; in test [3] it was 100%; in test [4], 93%; in test [5], 94.1%; in test [6], 104%. For the same compound, the growth in test [7] is 97.6%.

As for `N=C1CCC(=N)c2c1c(O)c1ccccc1c2O`, the growth in test [1] is 89.5%; in test [2] it was 97.1%; in test [3], 114%; in test [4], 101%; in test [5], 101%; in test [7], 96.8%.

In the case of `O=c1c2c3c(sc2n2c(-c4cc(-c5ccccc5)nn4-c4ccccc4)nnc2n1Cc1ccccc1)CCCC3`, the growth is 72.5% in test [1]; 97.4% in test [2]; 85.2% in test [3]; 83.2% in test [4]; 55.4% in test [5]; 98.8% in test [6]. Further, the growth in test [7] is 84.1%.

Turning to `COc1cc(/C=C/C(=O)c2c(C)nc3ccccc3c2/C=C/c2ccc(C)cc2)cc(OC)c1OC`, the growth in test [1] is 19%; in test [2], 35.6%; in test [3] it was 11.1%; in test [4] it was 3.22% (active); in test [5], -70.3% (active); in test [6], -21.3% (active). Moreover, the growth in test [7] is 13.2%.

`O=C1CCC2=C3C4CCCCC4C(=O)C4CCCC(OC2C1)C34` (stereo not drawn): the growth was 46.4% in test [1]; 7.09% (active) in test [2]; -68% (active) in test [3]; 4.34% (active) in test [4]; -7.43% (active) in test [5]; -2.73% (active) in test [7].

Take `Cc1ccc(-n2nc3c(c(C#N)c2=O)CC(c2ccccc2Cl)C([N+](=O)[O-])=C3O)cc1` (stereo not drawn): the growth was 73.4% in test [1]; 103% in test [2]; 102% in test [3]; 94% in test [8]; 63.8% in test [5]; 113% in test [6].

Turning to `Fc1ccc(CNc2c3ccccc3nc3ccccc23)cc1F`, the growth is 47.9% in test [1]; 68.2% in test [2]; 49.2% in test [3]; 12.9% in test [8]; 8.18% (active) in test [5]; 2.15% (active) in test [6]. The growth in test [7] was 53.3%.

`COc1cc(/C=C/C(=O)c2c(C)nc3ccccc3c2C)ccc1OCCCN1CCN(C(=O)c2ccco2)CC1`: the growth in test [1] is 67.7%; in test [2] it was 86.3%; in test [3] it was 61.6%; in test [8], 75.4%; in test [5], 76.6%; in test [6] it was 46.5%. In addition, the growth in test [7] is 98%.

Turning to `O=C(CCc1nnc(CN(c2ccccc2)c2ccccc2)o1)c1nc2ccccc2[nH]1`, the growth was 74.4% in test [1]; 84.8% in test [2]; 94.3% in test [3]; 103% in test [4]; 73.6% in test [5]; 90.3% in test [6]. The growth in test [7] is 99.8%.

Consider `CCSC1=NC2C(N(CC)C(=O)N2CC)N1/N=C/C=C/c1ccccc1[N+](=O)[O-]` (stereo not drawn), for which the growth is 63.3% in test [1]; 10.1% in test [2]; -37.4% (active) in test [3]; 12.3% in test [8]; 4.16% (active) in test [5]; 11% in test [6]. The growth in test [7] is 10.1%.

As to `Fc1c[c-]c(-c2ccccn2)c(F)c1.[CH3-].[Pt+2].c1ccc(P(C[PH+](c2ccccc2)c2ccccc2)c2ccccc2)cc1`, the growth in test [1] is -5.03% (active); in test [2] it was -28.1% (active); in test [3] it was -51.8% (active); in test [8] it was 6.04% (active); in test [5], -66% (active); in test [6], -27.5% (active).

For the compound `CC(=O)C(C)Cc1cc2c(cc1C)C(C)(C)CCC2(C)C` (stereo not drawn), the growth is 80.2% in test [1]; 95.5% in test [2]; 104% in test [3]; 102% in test [4]; 95.1% in test [5]; 102% in test [6]. Further, in test [7], the growth was 105%.

Turning to `O=[N+]([O-])c1ccc(OCCO)cc1`, the growth in test [1] is 101%; in test [2] it was 109%; in test [3], 105%; in test [4], 101%; in test [5], 103%; in test [6], 113%. Besides, in test [7], the growth is 106%.

`COc1ccc(NC(=O)CSc2nc(C)c(C(C)=O)n2-c2ccc([N+](=O)[O-])cc2)cc1`: the growth in test [1] is 87.8%; in test [2], 91.5%; in test [3] it was 93.2%; in test [4] it was 96.6%; in test [5] it was 86.5%; in test [6], 105%. Moreover, the growth in test [7] was 107%.

Turning to `CC(=O)[C@@H]1CC[C@]2(COS(=O)(=O)c3ccc(C)cc3)CC[C@]3(C)[C@H](CC[C@@H]4[C@@]5(C)CCCNC(C)(C)[C@@H]5CC[C@]43C)[C@@H]12`, the growth in test [1] was 49.7%; in test [2] it was 82.6%; in test [3], 52.2%; in test [8], 58.2%; in test [5], 32.8%; in test [6] it was 26.6%. Also, the growth in test [7] was 52.3%.

As to `Cc1ccc2nc(C)c(-c3nnc(SCc4ccc(C#N)cc4)o3)n2c1`, the growth was 89.3% in test [1]; 85.8% in test [2]; 101% in test [3]; 77.8% in test [8]; 91.8% in test [5]; 108% in test [6]. For the same compound, the growth in test [7] is 106%.

Take `CC(C)(C)c1ccc(/C=C/C(=O)Nc2ccc(O)cc2)cc1`: the growth is 64.4% in test [1]; 66.6% in test [2]; 50.9% in test [3]; 71% in test [4]; 68.1% in test [5]; 97% in test [6]. The growth in test [7] is 36.5%.

On to `O=c1[nH]c2ccccc2n1C1CCN(CCOc2ccccc2)CC1`, for which the growth is 87.5% in test [1]; 90.3% in test [2]; 97.7% in test [3]; 103% in test [4]; 84.7% in test [5]; 98.5% in test [6]. Further, the growth in test [7] is 96.9%.

As to `NCCCNc1nc2ccccc2c2c(=O)c3cccc(Cl)c3sc12`, the growth in test [1] was 35.3%; in test [2] it was 76.6%; in test [3], -43.3% (active); in test [8], -86.6% (active); in test [5], -92% (active); in test [6], -94.1% (active). Also, the growth in test [7] was -72.6% (active).

Consider `OC(COc1ccccc1Cl)COc1ccccc1Cl`, for which the growth in test [1] was 97.1%; in test [2], 86.6%; in test [3], 94.8%; in test [4], 97.9%; in test [5] it was 90.9%; in test [7], 99.2%.
